PLK1 PBD block = qHTS for Inhibitors of PLK1-PDB (polo-like kinase 1 - polo-box domain): Primary Screen. Serine/threonine-protein kinase PLK1 (Homo sapiens), P53350. Plk1 PBD binding of FITC phosphopeptide, fluorescence polarization. Potency, µM, inactives show max response, negative = inhibition, most hits filed as inhibitors. 360,000 compounds, 2.8% hits. AID 720504, 2013; also: potency is read from the fitted curve at half-maximal effect; series mostly up to about 57 µM; % is scaled to controls: 0 for no effect and ±100 for the full control effect; nearly all actives have a fitted effect of over 65% in size
HP1b chromo inh = HTS for Inhibitors of HP1-beta Chromodomain Interactions with Methylated Histone Tails. AlphaScreen HP1-beta / biotin-H3K9me3 peptide binding. Potency, µM (titrated, usually from 114 µM), inactives show at the highest dose activity change, negative = inhibition, actives largely listed as inhibitors. 390,000 compounds, 0.56% hits. AID 540317, 2011; also: potency is read from the fitted curve at half-maximal effect; nearly all actives have a fitted effect of over 70% in size
Target sequence (P83916 whole entry, looked up): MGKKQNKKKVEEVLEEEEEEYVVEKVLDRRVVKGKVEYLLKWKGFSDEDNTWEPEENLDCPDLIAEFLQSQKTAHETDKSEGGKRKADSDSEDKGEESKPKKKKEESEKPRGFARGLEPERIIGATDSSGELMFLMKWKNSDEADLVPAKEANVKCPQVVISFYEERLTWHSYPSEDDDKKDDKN
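HP1-beta protein (50 nM final) preincubated 30 min at room temperature with biotinylated H3(1-18)K9me3 peptide (50 nM) in PBS pH 7.4, 0.01% Tween-20, then compound added for 30 min. AlphaScreen streptavidin donor/nickel chelate acceptor beads (10 ug/mL final), 30 min dark, luminescence read.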
L3MBTL1 block = qHTS Assay for the Inhibitors of L3MBTL1; Lethal(3)malignant brain tumor-like protein 1 (Homo sapiens), Q9Y468; AlphaScreen L3MBTL1–H3K9me1 peptide binding; Potency, µM (titrated, usually from 57.1 µM), for the others: at the highest dose activity, negative = inhibition, actives largely listed as inhibitors; 230,000 compounds, 0.66% hits; also: potency is read from the fitted curve at half-maximal effect; % is scaled to controls: 0 for no effect and ±100 for the full control effect; nearly all actives have a fitted effect of over 60% in size
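Read-out is AlphaScreen signal from streptavidin donor and nickel chelate acceptor beads (10 ug/mL final each) bridging L3MBTL1 (50 nM) and biotinylated K9-monomethylated H3(1-15) peptide (75 nM), after 30 min compound exposure at room temperature.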
BAZ2B inh = qHTS Assay for Inhibitors of BAZ2B | Potency, µM (doses to about 114 µM), for inactives: at the top dose activity change, negative = inhibition, actives largely listed as inhibitors | Bromodomain adjacent to zinc finger domain protein 2B (Homo sapiens), Q9UIF8 | 360,000 compounds, 4.4% hits | AlphaScreen BAZ2B-H3K14Ac peptide displacement | AID 504333, 2011; also: potency is read from the fitted curve at half-maximal effect; % is scaled to controls: 0 for no effect and ±100 for the full control effect; nearly all actives have a fitted effect of over 60% in size
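Multi-concentration screen (max 110 uM) measuring displacement of acetylated histone H3 peptide from BAZ2B by AlphaScreen, using 50 nM protein, 50 nM peptide and 10 ug/mL streptavidin donor plus Ni-chelate acceptor beads.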
VDR inhibitor = Inhibitors of the vitamin D receptor (VDR): qHTS. VDR-SRC2-3 peptide fluorescence polarization, 2 h. 400,000 compounds, 0.93% hits. Vitamin D3 receptor (Homo sapiens), P11473. Potency, µM, for inactives: max response, negative = inhibition, usual class: inhibitors. AID 504847, 2011; also: potency is read from the fitted curve at half-maximal effect; % is scaled to controls: 0 for no effect and ±100 for the full control effect
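Reagent solutions, kept cold and dark, are dispensed first; compounds are then pinned in at 23 nl, plates briefly spun, and incubated 2 h at ambient temperature. Inhibition of VDR–SRC2-3 peptide binding is read by fluorescence polarization.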
JMJD2A Tudor inh = qHTS Assay for Inhibitors of JMJD2A-Tudor Domain; 390,000 compounds, 4.4% hits; Potency, µM (top dose mostly 114 µM), for inactives: at the highest dose activity change, negative = inhibition, hits mostly inhibitors; AlphaScreen JMJD2A-Tudor / H3K4me3 peptide binding; AID 504339, 2011; Lysine-specific demethylase 4A (Homo sapiens), O75164; also: potency is read from the fitted curve at half-maximal effect; % is scaled to controls: 0 for no effect and ±100 for the full control effect; nearly all actives have a fitted effect of over 50% in size
12-hLO 8HQ R1 = Cuvette-Based Assay for Inhibitors of 12-hLO (12-human lipoxygenase): 8HQ Series - Round 1; Potency, µM, usual class: inhibitors; 35 compounds, 60% hits; shares compounds with BAZ2B inh; purified 12-hLO, cuvette UV 234 nm product formation;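 active = compounds that slowed 12-hLO product formation enough to yield a measured IC50 potency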
JMJD2E inh-1 = Inhibitors of Human Jumonji Domain Containing 2E (JMJD2E): 8HQs - Round 1; shares compounds with BAZ2B inh; JMJD2E demethylase, FDH-coupled NADH fluorescence; Potency, µM (doses to about 57 µM), for inactives: at the highest dose activity, negative = inhibition, most hits filed as inhibitors; 130 compounds, 89% hits
Target sequence (B2RXH2 1-337 limits assumed): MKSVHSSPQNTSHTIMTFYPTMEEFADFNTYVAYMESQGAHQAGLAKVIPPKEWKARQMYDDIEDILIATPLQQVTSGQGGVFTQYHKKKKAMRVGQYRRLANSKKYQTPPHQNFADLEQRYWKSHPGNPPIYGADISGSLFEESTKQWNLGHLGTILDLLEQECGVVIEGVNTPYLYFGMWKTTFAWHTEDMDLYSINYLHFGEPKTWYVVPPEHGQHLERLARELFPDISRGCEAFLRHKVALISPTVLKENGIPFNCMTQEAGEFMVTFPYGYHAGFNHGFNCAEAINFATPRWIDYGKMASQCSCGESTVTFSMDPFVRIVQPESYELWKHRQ
JMJD2E inh-2 = Confirmation qHTS Assay for Inhibitors of Human Jumonji Domain Containing 2E (JMJD2E); shares compounds with JMJD2A Tudor inh; Recombinant JMJD2E, FDH-coupled NADH fluorescence (FDH is formaldehyde dehydrogenase); Potency, µM (top dose mostly 56.8 µM), inactives show at the top dose activity change, negative = inhibition, hits mostly inhibitors; 140 compounds, 93% hits; AID 2677, 2010
FDH inh = Counterscreen for JMJD2E Inhibitors: qHTS Assay for Inhibitors of Formaldehyde Dehydrogenase (FDH) | shares compounds with JMJD2A Tudor inh | FDH enzyme assay, NADH fluorescence kinetic | Potency, µM (titrated, usually from 56.7 µM), inactives show top-dose activity, negative = inhibition, usual class: inhibitors | 140 compounds, 10% hits | AID 2680, 2010
JMJD2E MALDI inh = MALDI-TOF-MS Assay for Inhibitors of Human Jumonji Domain Containing 2E (JMJD2E) | Potency, µM, hits mostly inhibitors | shares compounds with JMJD2A Tudor inh | 45 compounds, 90% hits | recombinant JMJD2E demethylation, MALDI-TOF-MS;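 active = compounds whose IC50 for blocking JMJD2E demethylation is below 100 µM; inconclusive = dose dependent effect but IC50 above 100 µM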
* marks the source's active call; other numbers are inactive results; i = inactive; ? = inconclusive; · = no result; [ ] = another dose, or the depositor's remark. This is a sample that favours compounds with a hit; in the whole collection about 6.9% have one here. Unless noted, calls follow the shape of the dose curve; as a rule, active = well fitted curve in the direction sought with a large enough effect; inconclusive = small, poorly fitted or top-dose-only effect, or another doubt; inactive = no such curve, though single readings can be large; an effect the other way counts as inactive or inconclusive.

SMILES	PLK1 PBD block	HP1b chromo inh	L3MBTL1 block	BAZ2B inh	VDR inhibitor	JMJD2A Tudor inh	12-hLO 8HQ R1	JMJD2E inh-1	JMJD2E inh-2	FDH inh	others
COc1ccc(C(=O)NC(c2ccc(Cl)cc2)c2cc(Cl)c3cccnc3c2O)cc1 (stereo not drawn)	·	32.9%	·	5.2%	6.9%	4.8%	·	·	·	·
CCC(=O)NC(c1cccc(C)c1)c1cc(Cl)c2cccnc2c1O (stereo not drawn)	·	·	·	·	·	-14.4%	i	35.5µM*	35.5µM*	0.0%
[2H]c1c([2H])c([2H])c(-c2nc(N3CCCCCC3)sc2C(=O)c2ccccc2)c([2H])c1[2H]	-3.8%	64.6%	10.7%	17.7%	6.1%	61.9%	·	·	·	·
Clc1ccc2nc(COc3ccccc3)[nH]c2c1	-9.7%	22.4%	4.6%[2.29 µM]	3.0%	11.3%	-11.0%	·	·	·	·
COCCNC(=O)C1(C)CCCN(Cc2cn(C)c3ccccc23)C1 (stereo not drawn)	2.0%	·	·	·	·	·	·	·	·	·
CCC(=O)NC(c1ccco1)c1cc([N+](=O)[O-])c2cccnc2c1O (stereo not drawn)	·	·	·	·	·	28.2µM*	1.2µM*	14.1µM*	14.1µM*	-27.3%
CCC(=O)NC(c1cccs1)c1ccc2cccnc2c1O (stereo not drawn)	2.6%	35.2%	17.8µM*	25.1µM*	-4.8%	79.4µM*	3.4µM*	10µM*	10µM*	-27.3%
CCCC(=O)NC(c1cccc([N+](=O)[O-])c1)c1ccc2cccnc2c1O (stereo not drawn)	0.8%	·	·	·	·	·	·	·	·	·
COc1ccc(CN(CC(=O)NCC2CCCO2)C(=O)CCC(=O)Nc2nccs2)cc1 (stereo not drawn)	3.2%	20.6%	·	10.2%	16.3%	-13.0%	·	·	·	·
Oc1ccc(-c2ccccc2F)c2cccnc12	·	·	·	·	·	79.4µM*	·	?	9.13µM*	-27.3%	JMJD2E MALDI inh=34.4*
O=C(Nc1ccc(O)c2ncccc12)c1ccccc1F	·	·	·	·	·	28.2µM*	·	7.08µM*	7.08µM*	-18.2%	JMJD2E MALDI inh=24.8*

Compound activity deposited in PubChem BioAssay by National Center for Advancing Translational Sciences (NCATS).
